Tb PYK inh: blocks Trypanosoma brucei pyruvate kinase. Q57TT1. TbPYK enzyme, Kinase-Glo Plus ATP luminescence, 45 min. Potency, µM (series often up to 76.8 µM), for the others: top-dose activity, negative = inhibition, most hits filed as inhibitors. 410,000 tested, 0.12% active; note: % is set by controls: 0 for no effect and ±100 for the full control effect; nearly all actives have a fitted effect of over 50% in size
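Enzyme and substrate buffer are dispensed first and compound is pin-transferred. ADP at 130 uM final then starts the reaction, which runs 45 min at room temperature. Detection reagent is added for 10 min before luminescence is imaged.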
LmPK inhibitor: inhibitors of Leishmania mexicana pyruvate kinase. Potency, µM (doses to about 57.5 µM), inactives show top-dose activity change, negative = inhibition, actives largely listed as inhibitors. purified LmPK, Kinase-Glo ATP luminescence, 1 h. AID 1721. Q27686. 290,000 tested, 0.37% active; note: % is set by controls: 0 for no effect and ±100 for the full control effect
Target sequence (Q27686 whole entry, looked up): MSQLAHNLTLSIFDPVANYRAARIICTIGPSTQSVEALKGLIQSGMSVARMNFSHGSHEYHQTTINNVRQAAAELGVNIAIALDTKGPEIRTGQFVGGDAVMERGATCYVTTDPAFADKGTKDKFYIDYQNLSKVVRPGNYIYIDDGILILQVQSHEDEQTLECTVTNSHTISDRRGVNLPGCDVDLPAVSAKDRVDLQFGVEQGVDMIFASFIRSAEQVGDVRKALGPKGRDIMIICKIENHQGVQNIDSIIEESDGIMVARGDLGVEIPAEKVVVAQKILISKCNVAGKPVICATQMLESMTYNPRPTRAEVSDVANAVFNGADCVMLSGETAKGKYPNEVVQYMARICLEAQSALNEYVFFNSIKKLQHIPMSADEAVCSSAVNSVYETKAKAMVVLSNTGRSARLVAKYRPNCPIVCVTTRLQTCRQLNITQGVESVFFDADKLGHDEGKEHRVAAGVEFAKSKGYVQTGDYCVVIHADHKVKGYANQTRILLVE
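In 50 mM imidazole pH 7.2 with 7 mM MgCl2, LmPK (0.1 nM) turned over PEP (0.5 mM) and ADP (0.1 mM) for 1 h at room temperature. Luciferase read-out of ATP.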
Giardia FBPA inh-1: inhibitors of Giardia lamblia fructose-1,6-bisphosphate aldolase; 290,000 tested, 0.71% active; purified Giardia FBPA; A8B2U2; Potency, µM (series often up to 59.6 µM), for inactives: at the highest dose activity, negative = inhibition, hits mostly inhibitors; note: % is set by controls: 0 for no effect and ±100 for the full control effect; nearly all actives have a fitted effect of over 55% in size
Target sequence (A8B2U2 whole entry, looked up): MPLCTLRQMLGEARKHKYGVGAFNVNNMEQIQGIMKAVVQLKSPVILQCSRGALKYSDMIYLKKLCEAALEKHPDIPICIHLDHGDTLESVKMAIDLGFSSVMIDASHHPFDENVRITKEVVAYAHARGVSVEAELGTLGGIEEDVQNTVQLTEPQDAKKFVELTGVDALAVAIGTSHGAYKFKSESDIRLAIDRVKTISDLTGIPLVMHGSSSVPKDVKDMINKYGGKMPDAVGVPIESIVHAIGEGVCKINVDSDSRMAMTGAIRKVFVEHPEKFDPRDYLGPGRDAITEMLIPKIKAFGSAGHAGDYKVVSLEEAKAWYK
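Giardia FBPA (40 nM reagent) was preincubated 10 min at RT with compound (up to 57.5 uM final), then substrate plus GAPDH/TPI/NAD/arsenate coupling system with diaphorase/resazurin was added; resorufin fluorescence (525/598 nm) was read after 20 min.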
SARS PLP yeast: blocks SARS-CoV papain-like protease in a yeast assay | S. cerevisiae expressing SARS-CoV PLpro, growth rescue | Potency, µM (highest dose often 32.9 µM), for inactives: at the top dose activity, positive = growth rescue, hits mostly activators | 330,000 tested, 0.19% active | AID 485353; calls by dose curve; note: 0% is about no effect; nearly all actives have a fitted effect of over 55% in size
RE007 growth inh: less growth of the S. pombe RE007 Vpr strain. S. pombe RE007 Vpr strain, BacTiter-Glo ATP luminescence, 24 h. Potency, µM (doses to about 92.2 µM), without a hit: at the highest dose activity change, negative = less growth, actives largely listed as inhibitors. 360,000 tested, 0.21% active; active = well fitted falling curve with a large enough effect; inconclusive = small, poorly fitted or top-dose-only effect; inactive = no such curve, though single readings can be large or run the other way; note: % is set by controls: 0 for no effect and ±100 for the full control effect; nearly all actives have a fitted effect of over 50% in size
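Fission yeast RE007 carrying one integrated HIV-1 vpr copy, seeded at OD 0.01 in PMG+AL medium with 23 nL pinned compound. Grown 24 h at 30 degrees; viability read by BacTiter-Glo luminescence after 5 min.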
Giardia growth: inhibitors of Giardia lamblia growth | 1,500 tested, 5% active | shares compounds with Giardia FBPA inh-1 | Giardia lamblia trophozoite growth inhibition | Potency, µM (series often up to 57.5 µM), without a hit: at the top dose activity change, negative = inhibition, most hits filed as inhibitors;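 note: trophozoites exposed to compound for 48 h at 37 °C; % is set by controls: 0 for no effect and ±100 for the full control effect; nearly all actives have a fitted effect of over 70% in size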
Mammal cell tox: toxic to mammalian cells in Giardia aldolase counter-screen; shares compounds with Giardia FBPA inh-1; mammalian cell viability counter-screen, qHTS; Potency, µM (highest dose often 57.5 µM), for inactives: top-dose viability change, negative = toxicity, hits mostly inhibitors; 1,500 tested, 4% active; AID 2786;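 note: Chinese hamster ovary cells used as mammalian cytotoxicity surrogate; viability measured as cellular ATP by luminescence; compound exposure lasted 48 h before reading; % is set by controls: 0 for no effect and ±100 for the full control effect; nearly all actives have a fitted effect of over 60% in size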
Giardia FBPA inh-2: confirmation of Giardia fructose-bisphosphate aldolase inhibitors; shares compounds with Giardia FBPA inh-1; purified Giardia aldolase enzyme activity, qHTS; Potency, µM (series often up to 57.5 µM), for inactives: at the highest dose activity change, negative = inhibition, most hits filed as inhibitors; 1,500 tested, 5% active; AID 2787; note: % is set by controls: 0 for no effect and ±100 for the full control effect; nearly all actives have a fitted effect of over 45% in size
Rabbit aldolase: blocks rabbit muscle aldolase in Giardia aldolase selectivity test. Potency, µM (titrated, usually from 57.5 µM), for the others: top-dose activity, negative = inhibition, usual class: inhibitors. Rabbit muscle FBPA enzyme inhibition, selectivity counter-screen. AID 2794. shares compounds with Giardia FBPA inh-1. 1,500 tested, 4% active; note: % is set by controls: 0 for no effect and ±100 for the full control effect; nearly all actives have a fitted effect of over 60% in size
GAPDH counter: counter-screen for Giardia aldolase inhibitors: GAPDH coupling enzyme. shares compounds with Giardia FBPA inh-1. GAPDH coupling enzyme counterscreen, biochemical, qHTS. Potency, µM (doses to about 57.5 µM), for the others: top-dose activity change, negative = inhibition, most hits filed as inhibitors. 1,500 tested, 6% active; note: % is set by controls: 0 for no effect and ±100 for the full control effect; nearly all actives have a fitted effect of over 55% in size
Numbers without * were called inactive; ? = inconclusive; . = not tested or not shown; ! = not active in a repeat; [ ] = another dose, or the depositor's remark. Only some compounds are listed: those with a hit (about 1.1% of all), similar ones and a draw of the others. Unless noted, calls come from the whole dose curve; as a rule, active = well fitted curve in the direction sought with a large enough effect; inconclusive = small, poorly fitted or top-dose-only effect, or another doubt; inactive = no such curve, though single readings can be large; an effect the other way counts as inactive or inconclusive. Potency is the fitted concentration of half-maximal effect.

SMILES | Tb PYK inh | LmPK inhibitor | Giardia FBPA inh-1 | SARS PLP yeast | RE007 growth inh | Giardia growth | Mammal cell tox | Giardia FBPA inh-2 | Rabbit aldolase | GAPDH counter
Cc1ccccc1C(=O)NC(=S)Nc1ncccn1 | -1% | 5% | 4.5µM* | -6% | 18% | -15%[38.3 µM] | -24% | -19% | -14% | -11%
CC(C)OC(=O)CC1C(=O)NCCN1C(=S)NC(=O)c1ccc(F)cc1 (stereo unspecified) | -23% | -1% | 16µM* | 1% | 6% | -19% | -5% | 7% | 5% | 8%
Cn1c(=O)c2[nH]c(N/N=C(/C#N)C(N)=O)nc2n(C)c1=O | -2% | -7% | 20µM* | -2% | -6% | 34% | -5% | 5% | 2% | -2%
Cc1cccc(C(=O)OCCN2CCOCC2)c1 | 2% | -2% | 14µM* | 4% | -4% | ? | 2% | 3% | 9% | 9%
Cc1ccc(S(=O)(=O)N2CCCCC2)cc1NC(=O)CNCc1ccco1 | 20% | -3% | 7.9µM* | 0% | 9% | ? | 7% | 9% | 3% | 1%
COc1ccc(OC)c(C2CC(=O)N3CN(c4cccc(Cl)c4)CSC3=C2C#N)c1 (stereo unspecified) | ? | 5% | 3.5µM* | 2% | -11% | 21% | 5% | -17% | -24% | -19%
CCN(CC)CC(=O)Nc1cc(N(C)C)nc2ccccc12 | 21% | -24% | 5.6µM* | 0% | -7% | ? | -1% | 5% | 5% | 15%
CC(=O)OC[C@H]1O[C@@H](O/N=C(\C)CCC(=O)OC[C@@H]2O[C@H](C#Cc3ccccc3)C=C[C@@H]2Oc2ccc(C)cc2)[C@H](OC(C)=O)[C@@H](OC(C)=O)[C@H]1OC(C)=O | . | . | 0%[12.9 µM] | . | . | . | . | . | . | .
CCN1CCN(CC(=O)Nc2ccc(OC(F)(F)F)cc2)CC1 | 2% | -2% | 18µM* | 0% | -1% | 83% | 4% | 3% | 7% | -11%
CC1CCCN(S(=O)(=O)c2ccc(C(=O)Nc3nnc(-c4ccccn4)o3)cc2)C1 (stereo unspecified) | 4% | 7% | 18µM* | 4% | 5% | -17% | 16% | 24% | 19% | 8%
CC(C(=O)Nc1ccccc1F)N1CCN(C)CC1 (stereo unspecified) | . | -1% | 16µM* | -1% | . | 9% | 9% | 4% | 4% | 13%
Fc1ccc(-n2c(=S)[nH]c3cccnc32)cc1 | ? | -2% | 18µM* | 2% | 9% | 28% | -15% | -2% | 2% | 16%
COc1ccc2occ(CC(=O)Nc3ccc(S(=O)(=O)Nc4nccc(C)n4)cc3)c2c1 | -20% | . | . | . | . | . | . | . | . | .
COc1cc(Cl)c(C)cc1NC(=O)c1cc(S(=O)(=O)N2CCCC2)ccc1F | 1% | . | . | . | . | . | . | . | . | .
Cc1cc(C)c(NC(=O)C2=CCN(S(=O)(=O)c3ccc(F)cc3)CC2)c(C)c1 | -6% | 1% | 3% | 21% | -14% | . | . | . | . | .
O=C(O)c1cccc(-c2ccc(/C=N/Nc3nn[nH]n3)o2)c1 | -4% | -4% | 16µM* | 4% | 1% | -12% | 5% | -1% | -11% | -1%
Cc1ccc(S(=O)(=O)N2CCN(C3CC4CCC3C4)CC2)cc1 (stereo unspecified) | 9% | 2% | 14µM* | 0% | 1% | 18% | -1% | 3% | 0% | 14%
CCOc1cc(CNc2ccc(N3CCCC3)cc2)cc(Cl)c1OC | ? | -5% | ? | 0% | ? | . | . | . | . | .
CCOc1ccc(N=Nc2c(C)[nH]n(-c3ccccc3)c2=O)cc1 | -3% | 9% | 7.9µM* | 4% | 14% | -5% | 1% | 1% | 4% | 8%
CC(C(=O)O)N1C(=O)c2ccccc2C1=O (stereo unspecified) | -4% | 8% | 3% | -7% | -1% | . | . | . | . | .
O=C(N/N=C/c1ccccn1)c1cc(-c2ccccc2Cl)n[nH]1 | 1% | -1% | 16µM* | 1% | 27% | -19% | -8% | -8% | -14% | -18%
Nc1ccn(C[C@@H](CO)OCP(=O)(O)O)c(=O)n1 | 3% | . | . | . | . | . | . | . | . | .
CCN1CCN(C(=S)NC(=O)c2cc(OC)c(OC)c(OC)c2)CC1 | -9% | . | . | -3% | 0% | . | . | . | . | .
COc1cc(/C=N/NC2=NS(=O)(=O)c3ccccc32)cc(OC)c1OC | 2% | 1% | 7.9µM* | 2% | -5% | -14% | 6% | 13% | 8% | 6%
CCOC(=O)Cc1csc(NC(=S)NC(=O)c2cccc([N+](=O)[O-])c2)n1 | -3% | 1% | 4.5µM* | 2% | 4% | ? | 4% | 12% | 4% | 11%
SMILES | Tb PYK inh | LmPK inhibitor | Giardia FBPA inh-1 | SARS PLP yeast | RE007 growth inh | Giardia growth | Mammal cell tox | Giardia FBPA inh-2 | Rabbit aldolase | GAPDH counter
C/C(=C\C(=O)Nc1ccccc1C(=O)O)c1ccc2ccccc2c1 | -3% | . | . | . | . | . | . | . | . | .
Cc1csc(NC(=S)NC(=O)c2ccccc2)n1 | 0% | -11% | 7.9µM* | -19% | -13% | ? | 50µM* | -5% | -7% | -7%
COc1c(O)ccc(/C=C(\C#N)c2nc3ccccc3[nH]2)c1[N+](=O)[O-] | -2% | 2% | ? | -7% | -3% | ? | -14% | -24% | -15% | -16%
CCOC(=O)CCC(=O)OC1C(OC2C(C)C(OC3CC(C)(OC)C(O)C(C)O3)C(C)C(=O)OC(CC)C(C)(O)C(O)C(C)C(=O)C(C)CC2(C)O)OC(C)CC1N(C)C (stereo unspecified) | 2% | . | . | . | . | . | . | . | . | .
C[C@](N)(Cc1ccc(O)cc1)C(=O)O | 0% | . | 2% | . | . | . | . | . | . | .
Cc1ccc(NCCC(=O)c2cccs2)cc1 | 1% | -3% | 2% | -3% | ? | . | . | . | . | .
O=c1ccc2c(-c3ccccc3)c3ccc(O)cc3oc-2c1 | 8% | -5% | 14µM* | 1% | 6% | ? | 5% | -23% | -5% | -9%
Cc1noc(C)c1-c1ccc2ncnc(NCc3ccccc3)c2c1 | . | . | -15% | . | . | . | . | . | . | .
COc1ccc(CCNC(=O)C(C)n2c(=O)cc(C(F)(F)F)c3c(C)nn(C)c32)cc1OC (stereo unspecified) | 0% | . | . | . | . | . | . | . | . | .
COc1ccc(Br)cc1CNc1ccc2[nH]c(=O)[nH]c2c1 | -24% | 2% | 1% | -2% | 5% | . | . | . | . | .

Source: PubChem (National Center for Advancing Translational Sciences (NCATS))
